Laboratory results taken from the supplement of paper PMC12339681.
Counter-ions that a name gives are not always drawn.

test system: PBMC-derived induced microglia-like cells (piMGLC); test: synaptosome phagocytic index relative to DMSO control (fraction of DMSO); higher = more phagocytosis; conditions: concentration: 10 uM (2 uM for compounds listed in Table S2); pretreatment time: 24 h; assay time: 3 h

Row | SMILES | synaptosome phagocytic index
1 | NC(=O)c1cnccn1 [Pyrazinamide] | 1.21
2 | CN1C(=O)[C@@H](NC(=O)c2n[nH]c(Cc3ccccc3)n2)COc2ccccc21 | 1.15
3 | CC(C)C[C@H](NC(=O)[C@H](CCCCN)NC(=O)[C@H](CO)NC(=O)[C@@H](N)CC(C)C)C(N)=O [LSKL,_Inhibitor_of_Thrombospondin_(TSP-1)_(TFA)] | 1.05
4 | CN(CCOc1ccc(CC2SC(=O)NC2=O)cc1)c1ccccn1 (stereo unspecified) [Rosiglitazone] | 1.19
5 | COc1cc(C(=O)Nc2cc(OC(F)(F)F)ccc2-n2cncn2)ccc1OCC1CC1 | 0.921
6 | NCCCS(=O)(=O)O [Tramiprosate] | 1.14
7 | Cc1ccc(-c2ncn(-c3ccc(Nc4nccc(-c5cccc(N6CCOCC6)c5)n4)cc3)n2)cn1 | 0.167
8 | CN1C(=O)OC(C)(C)C1=O [Trimethadione] | 0.751
9 | COc1cc(C(=O)NCc2ccc(OCCN(C)C)cc2)cc(OC)c1OC [Trimethobenzamide_hydrochloride] | 1.24
10 | CCCC(CCC)C(=O)O [Valproic_acid] | 0.68
11 | CCc1cc2c(cc1N1CCC(N3CCOCC3)CC1)C(C)(C)c1[nH]c3cc(C#N)ccc3c1C2=O [Alectinib_(Hydrochloride)] | 0.192
12 | COc1ncc(F)cc1CNc1ccc(Cc2c[nH]c3ncc(C)cc23)c(F)n1 | 0.951
13 | CC(=O)c1c(C)c2cnc(Nc3ccc(N4CCNCC4)cn3)nc2n(C2CCCC2)c1=O [Palbociclib_(isethionate)] | 0.421
14 | CC(=O)Oc1ccccc1C(=O)O [Aspirin] | 0.579
15 | COC1(c2sc3c(N4CCOCC4)nc(-c4cnc(N)nc4)nc3c2C)COC1 | 0.384
16 | C[C@@H]1CN(c2cccnc2F)C(=O)c2cc(COc3ccc(Cl)cn3)nn21 | 1.13
17 | Clc1ccc(COC(Cn2ccnc2)c2ccc(Cl)cc2Cl)c(Cl)c1 (stereo unspecified) [Miconazole_(nitrate)] | 1.09
18 | Cc1cc(C)cc(OCC2CNC(=O)O2)c1 (stereo unspecified) [Metaxalone] | 0.757

Row | SMILES | synaptosome phagocytic index
19 | CS(=O)(=O)c1ccc(C(=O)Nc2ccc(Cl)c(-c3ccccn3)c2)c(Cl)c1 [Vismodegib] | 0.948
20 | CCc1c(C)[nH]c2c1C(=O)C(CN1CCOCC1)CC2 (stereo unspecified) [Molindone_(hydrochloride)] | 0.64
21 | Cc1ncc([N+](=O)[O-])n1CCO [Metronidazole] | 0.51
22 | Cc1ccc(N2CCN(Cc3nc4ccccc4[nH]3)CC2)cc1C | 1.03
23 | NNC(=O)c1ccncc1 [Isoniazid] | 1.01
24 | COC(=O)N[C@H](C(=O)N[C@@H](Cc1ccccc1)[C@@H](O)CN(Cc1ccc(-c2ccccn2)cc1)NC(=O)[C@@H](NC(=O)OC)C(C)(C)C)C(C)(C)C [Atazanavir_(sulfate)] | 0.81
25 | CCCN[C@H]1CCc2nc(N)sc2C1 [Pramipexole_(dihydrochloride_hydrate)] | 0.763
26 | COc1ccc(-c2c(C)nn3c(C(F)(F)F)cc(C)nc23)c(F)c1F | 0.98
27 | CN1[C@@H]2CC[C@H]1C[C@@H](OC(c1ccccc1)c1ccccc1)C2 [Benztropine_(mesylate)] | 0.833
28 | O=C(c1ccc(Cl)cc1)N(Cc1ccccc1)C1CCCCC1 | 0.616
29 | N#Cc1cccc(-c2c[nH]c3ncnc(N4CCOCC4)c23)c1 | 0.623
30 | C[C@@H](NC(=O)c1ccc(F)cc1)c1ccc2c(c1)CCN2C(=O)C1CCOCC1 | 0.908
31 | CC(C)NCC(O)COc1ccc(CC(N)=O)cc1 (stereo unspecified) [Atenolol] | 0.717
32 | NC[C@H]1CC[C@H](C(=O)O)CC1 [Tranexamic_acid] | 0.927
33 | Cn1cc(-c2ccncc2)c(-c2ccc(OCc3ccc4ccccc4n3)cc2)n1 [Mardepodect_(hydrochloride)] | 0.503
34 | CN1CCC(=C2c3ccccc3C=Cc3ccccc32)CC1 [Cyproheptadine_(hydrochloride)] | 0.741
35 | O=C(O)[C@H]1CSC(c2nc3cc4c(cc3s2)NCC4)=N1 | 0.923
36 | CN(C)CCOC(C)(c1ccccc1)c1ccccn1 (stereo unspecified) [Doxylamine_(succinate)] | 0.833
